Tau ThT inhib: blocks human tau fibril formation measured by thioflavin T | P10636 | recombinant tau K18 P301L, heparin-induced fibrillization, ThT fluorescence | Potency, µM (top dose mostly 57.4 µM), inactives show at the top dose activity, negative = inhibition, most hits filed as inhibitors | hit rate 2.1% among 270,000; also: potency is read from the fitted curve at half-maximal effect; nearly all actives have a fitted effect of over 55% in size
Target sequence (P10636 561-689 P618L limits assumed): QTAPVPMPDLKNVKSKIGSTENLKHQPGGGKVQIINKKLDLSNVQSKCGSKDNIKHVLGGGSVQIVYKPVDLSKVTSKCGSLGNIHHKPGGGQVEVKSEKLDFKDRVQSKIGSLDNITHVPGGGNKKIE
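Recombinant human tau K18 fragment […] carrying P301L, 15 uM unlabeled plus 0.24 uM Alexa 594-labeled, was fibrillized with 20 uM heparin in 100 mM sodium acetate pH 7 for 6 hr at 37 C; 30 uM ThT fluorescence read after 1 hr.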
Tau FP inhib: tau fibrillization inhibition (FP). P10636. K18 P301L tau heparin fibrillization, Alexa594 FP, 6 h. Potency, µM (top dose mostly 57.7 µM), inactives show top-dose activity, negative = inhibition, actives largely listed as inhibitors. hit rate 0.39% among 280,000. AID 1468; also: potency is read from the fitted curve at half-maximal effect; nearly all actives have a fitted effect of over 55% in size
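K18 P301L tau (15 uM unlabeled/0.24 uM Alexa 594-labeled, final) + compound + heparin 20 uM final; 100 mM NaOAc pH 7; 6 hr 37 C; ThT 30 uM final added, 1 hr RT; FP ex 555/em 632 nm.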
Tau fluor counter: counter-screen for tau fibril formation inhibitors; tau K18 P301L (four-repeat tau fragment) Alexa594 fluorescence, heparin fibrillization; Potency, µM (series often up to 57.7 µM), without a hit: top-dose activity change, negative = decrease; AID 1463; hit rate 0.93% among 280,000; also: potency is read from the fitted curve at half-maximal effect; nearly all actives have a fitted effect of over 55% in size
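Human K18 P301L tau (15 uM unlabeled plus 0.24 uM Alexa 594-labeled, final) in 100 mM sodium acetate pH 7 was mixed with compound and 20 uM heparin and incubated 6 hr at 37 C.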
Sfp inh: blocks B. subtilis Sfp PPTase activity; Biochemical Sfp PPTase activity, qHTS; Potency, µM, for inactives: largest response in the series, negative = inhibition, usual class: inhibitors; hit rate 3.5% among 310,000; AID 1490;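 also: the enzyme is Sfp with the accession as filed and its product quenches rhodamine fluorescence; potency is read from the fitted curve at half-maximal effect; 0% = enzyme reaction without inhibitor and -100% = no enzyme wells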
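Fluorescence-quenching assay: 15 nM Sfp-PPTase preincubated 15 min at room temperature with compound, then 5 uM rhodamine-CoA and 12.5 uM BHQ-2-labelled YbbR peptide added. Fluorescence (ex 525/em 598 nm) read at start and after 30 min; difference gives rate.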
JMJD2E inh: inhibitors of human JMJD2E histone demethylase; B2RXH2; JMJD2E catalytic domain, FDH-coupled NADH fluorescence (FDH is formaldehyde dehydrogenase); Potency, µM (doses to about 57.1 µM), without a hit: at the highest dose activity change, negative = inhibition, hits mostly inhibitors; hit rate 1.6% among 230,000; active = well fitted inhibition curve with a large enough effect, not every such curve was filed as active; inconclusive = small, poorly fitted or top-dose-only effect, or another doubt; inactive = no such curve, though single readings can be large or run the other way;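 also: potency is read from the fitted curve at half-maximal effect; 0% = wells with enzyme and -100% = buffer wells without enzyme; nearly all actives have a fitted effect of over 50% in size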
Target sequence (B2RXH2 1-337 limits assumed): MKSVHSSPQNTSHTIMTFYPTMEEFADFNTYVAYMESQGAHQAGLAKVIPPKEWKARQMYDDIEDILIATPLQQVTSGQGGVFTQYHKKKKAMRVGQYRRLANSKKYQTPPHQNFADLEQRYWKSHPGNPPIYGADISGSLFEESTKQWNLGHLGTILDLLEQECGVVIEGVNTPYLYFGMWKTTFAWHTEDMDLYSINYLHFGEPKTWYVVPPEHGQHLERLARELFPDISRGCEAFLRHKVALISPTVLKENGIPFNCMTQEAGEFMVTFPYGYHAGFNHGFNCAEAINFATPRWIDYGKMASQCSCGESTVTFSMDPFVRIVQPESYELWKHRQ
Coupling enz: inhibits coupling enzyme system, counter-screen for aldolase hits; coupling enzyme system counterscreen, AmpLite Red fluorescence; activity change, negative = inhibition, % at 58.2 µM, hits read low; hit rate 0.67% among 290,000; AID 2472; in the data active = activity change below about -30%
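Counterscreen lacking aldolase: glyceraldehyde-3-phosphate coupling-enzyme reagent preincubated 10 min at RT with compound (at 57.5 uM final), then substrate/coupling system with AmpLite Red added; fluorescence read at 525/598 nm after 20 min RT.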
Starred values were filed as active, the others as inactive; ? = inconclusive; / = no result given; [ ] = remark or other dose. Rows were chosen to be rich in hits. Some 5.3% of all compounds tested hit in one or more screens of this group. Unless noted, calls follow the shape of the dose curve; as a rule, active = well fitted curve in the direction sought with a large enough effect; inconclusive = small, poorly fitted or top-dose-only effect, or another doubt; inactive = no such curve, though single readings can be large; an effect the other way counts as inactive or inconclusive. Unless noted, % is scaled to controls: 0 for no effect and ±100 for the full control effect.

SMILES	Tau ThT inhib	Tau FP inhib	Tau fluor counter	Sfp inh	JMJD2E inh	Coupling enz
O=C(O)c1ccc(COc2ccc3ccccc3c2/C=C2/NC(=O)N(Cc3ccc(F)cc3)C2=O)cc1	?	2%	-5%	71µM*	?	-14
Cc1ccc(-c2noc(CCC(=O)NCc3ccco3)n2)cc1	-7%	5%	-6%	56µM*	-2%	5
COc1ccc(NC(=O)c2cc3c(Cl)nc4ccccc4c3s2)c(OC)c1	-18%	5%	-18%	3%	2%	0
COC(=O)c1c(SC)nc2ccccc2c1OCc1ccc(C)cc1C	-15%	?	-3%	/	/	/
COCCCn1cnc2c(c1=O)c1nc3ccccc3nc1n2-c1ccc(C)cc1	-1%	5%	1%	9%	4%	1
CN(CCCNC(=O)c1cc2c(Cl)nc3ccccc3c2s1)Cc1ccccc1	8%	?	?	79µM*	-28%	-1
CSc1nc(=S)c2[nH]c(=S)[nH]c2[nH]1	?	-7%	-3%	2.5µM*	11µM*	-6
O=[N+]([O-])c1ccc(NCc2ccc(Cl)cc2)nc1	?	-10%	?	1%	1%	2
O=C(CN1CCN(C2CCCCC2)CC1)NCCC1=CCCCC1	-4%	1%	4%	79µM*	?	-6
CN1CCN(CCCNC(=O)c2ccc(/C=C3\Oc4ccccc4N(Cc4ccccc4F)C3=O)cc2)CC1	/	/	/	56µM*	/	3
CCCCNC(=O)C1=C(N)C(C(=O)Nc2ccc(C)c(S(=O)(=O)N3CCCCC3)c2)SC1=Nc1ccc(C)cc1C (stereo not given)	-12%	-5%	?	12%	-2%	-1
CC(C)CO/N=C1/C[C@@H](O)[C@@H](O)[C@@H]2[C@@H]3C(=O)N(C(C)(C)C)C(=O)[C@H]3CC[C@H]12	-6%[11.5 µM]	-3%[11.6 µM]	-9%[11.6 µM]	14%	/	2
Cc1ccc(/C=N/Nc2nc3ccccc3[nH]2)s1	7.9µM*	?	?	-9%	-8%	-2
O=c1cc(Cc2ccccc2)[nH]c(=S)[nH]1	-1%	3%	5%	-30%	5%	0
Cc1nc(S/C(=C\c2ccc(-c3ccc(C(=O)O)c(Cl)c3)o2)C(=O)O)n[nH]1	?	-4%	-7%	6.3µM*	3%	-1
Brc1ccc(-c2csc(Nc3nc(-c4ccc(Br)cc4)cs3)n2)cc1	?	2%	8.9µM*[quencher]	13%	-10%	0
Cc1cc(C)c(O)c(N)c1	22µM*	-17%	-25%	20µM*	16µM*	-16
Cc1[nH]n(C(N)=S)c(=O)c1N=Nc1cc(-c2ccc(Br)cc2)[nH]n1	2.2µM*	3%	?	4%	-6%	2
CCCN1c2cccc3cccc(c23)S1(=O)=O	7%	-5%	-2%	-3%	?	-1
Fc1ccc(-c2nn3c(C4COc5ccccc5O4)nnc3s2)cc1 (stereo not given)	-11%	-6%	-10%	40µM*	-5%	4
COc1ccc(C2=Nn3c(nnc3-c3cccc(OC)c3OC)SC2)c(OC)c1	/	/	/	-4%	/	0
COc1ccc(-c2onc(C)c2-c2cnn(-c3ccccc3)c2)c(O)c1C	-15%	-11%	?	-5%	-13%	0
Cc1cc(C)nc(SCc2csc(-c3ccccc3)n2)n1	?	-12%	-18%	-17%	4%	-1
CCOC(=O)CSc1nc2cc(OCC)ccc2cc1C#N	16µM*	0%	-23%	7%	?	-3
O=C(NCCNCCO)C1(C(F)(F)F)CC(CCc2ccccc2)CCCO1 (stereo not given)	/	/	/	-25%	/	1
SMILES	Tau ThT inhib	Tau FP inhib	Tau fluor counter	Sfp inh	JMJD2E inh	Coupling enz
O=C(NCCCn1ccnc1)C(Cc1ccccc1)N1C(=O)c2ccccc2C1=O (stereo not given)	12%	2%	4%	56µM*	-10%	0
O=c1[nH]c(/C=C2\C=Nc3ccccc32)c(O)n1Cc1ccccc1F	?	0%	7.9µM*[quencher]	-18%	?	-5
CCCc1nn2c(=O)cc(COC(=O)c3ccc(NC(=O)COc4ccccc4F)cc3)nc2s1	-8%	1%	7%	/	/	/
COc1cccc(NC(=O)c2cc3c(=O)n(C)c4ccccc4c3n2C)c1	-6%	-11%	-7%	/	/	/
Cc1cc(C)cc(OCCSc2nc3ccc(NC(=O)c4cccs4)cc3s2)c1	7%	7.1µM*	?	/	/	/
COc1ccc(/C=C2\SC(c3ccc(C)cc3)=NC2=O)cc1OC	11µM*	?	?	?	-18%	-1
COCC(=O)N1CCc2nc(-c3ccccc3)c3c(c2C1)CO[C@@H](C)C3	0%[11.5 µM]	0%[11.6 µM]	-4%[11.6 µM]	-9%	9%[11.4 µM]	2
CC(C)C[C@H](NC(=O)c1[nH]cnc1C(=O)Nc1ccccc1)C(=O)OC(C)(C)C	9%	22µM*	?	29%	-4%	-13
CCC(=O)Nc1ncc2c(n1)CC(c1ccco1)CC2=O (stereo not given)	-6%	10%	6%	-30%	-3%	-5
C#CCCCCCCC#CCN(C)C	-9%	1%	-6%	-6%	16µM*	4
O=C(NCc1ccco1)c1sc(=S)n2c1[nH]c(=O)c1ccccc12	-16%	-2%	-9%	45µM*	2%	1
O=C(c1ccccc1F)N1CCN(c2ccc([N+](=O)[O-])c(NCc3cccnc3)c2)CC1	16µM*	5%	-15%	-4%	1%	1
Clc1ccc(CSCCc2ccncc2)cc1	-10%	4%	-10%	-19%	0%	-3
CN1CCN(C(=S)c2ccc(-c3cccc(Cl)c3Cl)o2)CC1	14µM*	2%	-21%	-13%	0%	0
COc1ccc(C(=O)NC(=S)Nc2nc(C)c(C(=O)N(C)C)s2)cc1	-11%	-4%	-7%	63µM*	4%	8
COC(=O)NC(c1ccccc1)c1c[nH]c2ccccc12 (stereo not given)	-6%	-18%	-15%	9%	12%	-1
COc1ccc(/C=c2\sc3nc(-c4ccccc4)c(-c4ccccc4)n3c2=O)cc1OC	?	?	-26%	18µM*	?	1
Cc1ccc(NC(=O)CSc2nnc(COc3ccc(Cl)cc3)o2)cc1	?	4%	?	/	/	/
CC1OC(OCC2OC(Oc3cc(O)c4c(c3)OC(c3ccc(O)cc3)CC4=O)C(O)C(O)C2O)C(O)C(O)C1O (stereo not given)	/	/	/	-1%	/	2
CC/C=C\CC[C@H](O)C1=CCCCC1=O	-16%[11.5 µM]	-22%[11.6 µM]	-24%[11.6 µM]	1%	/	0
COc1cc(C(=O)O)nc2ccc([N+](=O)[O-])cc12	3%	6%	14%	10µM*	-18%	-18
COc1cc([C@@H]2c3cc4c(cc3[C@@H](OC3OC5COC(C)OC5C(O)C3O)[C@H]3COC(=O)[C@H]23)OCO4)cc(OC)c1O (stereo not given in full)	-10%	-6%	-12%	34%	/	/
